Results as given in PubChem BioAssay.
“And” between values parts separate entries of the source, which are not always exact repeats. Identical values can stand only once. The source made the active and inactive calls.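 The calls were made as follows: active = thallium flux through the channel raised or lowered by more than 3 SD from vehicle-only wells, actives on both sides; inactive = the rest.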 Non-standard residues stand in square brackets, D forms with d. Residues, ends and D or L forms follow the SMILES beside them. pGlu = O=C1CC[C@@H](C(=O)O)N1; Thz = O=C(O)[C@@H]1CSCN1

Tested on: R275C/beta1
Test: BK channel mutant inhibitors and activators – cell-based, U2OS BacMam, thallium flux, beta subunits, selectivity assay, profiling panel (AID 1259406);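 also: initial slope of Thallos dye fluorescence rise after thallium is added; log ratio against the mean of 0.3% DMSO vehicle wells on the same plate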
Details: U2OS BacMam BK variants, at 30 µM

Log fold change Tl+ flux, inactive:
COc1nc(C)nc(Cl)c1NC1=NCCN1 -0.0423
CC(Cc1ccc(O)c(O)c1)(NN)C(=O)O (centres undefined) 0.024
CSc1nc(C)nc(Sc2cccc(C(F)(F)F)c2)c1C#N -0.00668
Cc1cc2c(s1)Nc1ccccc1N=C2N1CCN(C)CC1 0.000391

Tested on: R275C/beta2Delta
Test: as above
Details: U2OS BacMam BK variants, at 30 µM

Log fold change Tl+ flux, active:
CSc1nc2cc(Oc3cccc(Cl)c3Cl)c(Cl)cc2[nH]1 0.248
CNCC[C@@H](Oc1ccccc1C)c1ccccc1 0.125
CN(C)CCOc1ccc(/C(=C(/CCCl)c2ccccc2)c2ccccc2)cc1 -0.123

Log fold change Tl+ flux, inactive:
O=C1CN2Cc3c(ccc(Cl)c3Cl)N=C2N1 -0.00347
COC(=O)C[C@](O)(CCCC(C)(C)O)C(=O)O[C@@H]1C(OC)=C[C@]23CCCN2CCc2cc4c(cc2[C@H]13)OCO4 -0.0559
CNCC[C@H](Oc1cccc2ccccc12)c1cccs1 0.066
O=c1[nH]c(=O)n(C2CCCO2)cc1F (centres undefined) -0.0162
CN(C)CCc1c[nH]c2ccc(Cn3cncn3)cc12 -0.0421
COc1ccc(C[C@H](C)NC[C@@H](O)c2ccc(O)c(NC=O)c2)cc1 -0.0506
CC(C)C[C@H](NC(=O)[C@@H](O)[C@H](N)Cc1ccccc1)C(=O)O -0.0202
C[C@@H](c1ncncc1F)[C@](O)(Cn1cncn1)c1ccc(F)cc1F 0.0278
CN(C)CCCC1(c2ccc(F)cc2)OCc2cc(C#N)ccc21 (centres undefined) 0.0568 and 0.0646
CCOC(=O)c1ccc(OC(=O)CCCCCN=C(N)N)cc1 -0.0476
Cc1c(C(=O)NN2CCCCC2)nn(-c2ccc(Cl)cc2Cl)c1-c1ccc(I)cc1 -0.00675
CC(C)NCC(O)c1ccc(NS(C)(=O)=O)cc1 (centres undefined) -0.0581
O=C(NC(=O)c1ccccc1Oc1ccc(Cl)cc1Cl)Nc1cc(Cl)cc(Cl)c1 0.00447
CC(=O)NC[C@H]1CN(c2ccc(N3CCOCC3)c(F)c2)C(=O)O1 0.023
CC(CCCCC(=O)Nc1ccc(C(F)(F)F)cc1)NCCc1cnc[nH]1 (centres undefined) 0.0193
O=C(c1ccc(OCCN2CCCCC2)cc1)c1c(-c2ccc(O)cc2)sc2cc(O)ccc12 0.0378
O=C1CC[C@@H](C(=O)N2CSC[C@H]2C(=O)O)N1 ([pGlu]-[Thz]-OH) -0.0226
CN/C(=C\[N+](=O)[O-])NCCSCc1csc(CN(C)C)n1 -0.0114
Cc1cccc(CCN2CCC(C(=O)c3ccc(NS(C)(=O)=O)cc3)CC2)n1 -0.0466
CC(C)(S)C(N)C(=O)O (centres undefined) -0.0298
CC[C@H]1OC(=O)[C@H](C)[C@@H](O[C@H]2C[C@@](C)(OC)[C@@H](O)[C@H](C)O2)[C@H](C)[C@@H](O[C@@H]2O[C@H](C)C[C@H](N(C)C)[C@H]2O)[C@](C)(O)C[C@@H](C)CN(C)[C@H](C)[C@@H](O)[C@]1(C)O -0.0452
NCC(O)c1ccc(O)c(O)c1 (centres undefined) -0.0293
CN1CC(=O)N2[C@H](c3ccc4c(c3)OCO4)c3[nH]c4ccccc4c3C[C@@H]2C1=O 0.0543
COC(=O)c1sccc1NN=C(C)c1ccc(NC(=O)C(Cl)Cl)cc1 -0.0375
Cc1cnc(C(=O)NCCc2ccc(S(=O)(=O)NC(=O)NC3CCCCC3)cc2)cn1 0.0193
C/C(=C\C(=O)OCCCCCCCCC(=O)O)C[C@@H]1OC[C@H](C[C@@H]2O[C@H]2[C@@H](C)[C@H](C)O)[C@@H](O)[C@H]1O -0.0137
FC(F)(F)c1cc(C=Cc2noc(-c3ccc(CN4CCCC4)cc3)n2)cc(C(F)(F)F)c1 -0.0502
C[C@H]1O[C@H](O[C@H]2[C@H](O)[C@@H](O)[C@@H](O[C@H]3[C@H](O)[C@@H](O)C(O)O[C@@H]3CO)O[C@@H]2CO)[C@H](O)[C@@H](O)[C@@H]1N[C@H]1C=C(CO)[C@@H](O)[C@H](O)[C@H]1O (some centres undefined) -0.0417
CCCCN1CCCC1CNC(=O)c1cc(C#N)c2ccccc2c1OC (centres undefined) -0.085
COc1ccc2[nH]c(S(=O)Cc3ncc(C)c(OC)c3C)nc2c1 (centres undefined) 0.00561
CN1[C@@H]2CCC[C@H]1CC(NC(=O)c1nn(C)c3ccccc13)C2 (some centres undefined) 0.0242
COc1c(N2C[C@@H]3CCCN[C@@H]3C2)c(F)cc2c(=O)c(C(=O)O)cn(C3CC3)c12 0.0202
CCN(CC)CC#CCOC(=O)C(O)(c1ccccc1)C1CCCCC1 (centres undefined) -0.0198
COc1nc(C)nc(Cl)c1NC1=NCCN1 -0.005
CC(Cc1ccc(O)c(O)c1)(NN)C(=O)O (centres undefined) 0.0162
CSc1nc(C)nc(Sc2cccc(C(F)(F)F)c2)c1C#N -0.023
Cc1cc2c(s1)Nc1ccccc1N=C2N1CCN(C)CC1 -0.0244
